# Measurements taken from PubChem BioAssay.
# Active and inactive are the calls of the source. Unless noted, no stated cut-off is given here; in the data, active means inhibition above about 80%; inactive means the rest.
# What was measured:
# [1] = UWB1.289 ovarian carcinoma cell growth inhibition, synergistic combos for chromothripsis tumors, BGB or cisplatin combos (AID 1671456); conditions: UWB1.289 ovarian carcinoma cells, stronger effect = higher value;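 further: cells exposed to compound for four days; 0% = vehicle DMSO and 100% = killing by high DMSO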
# [2] = LFS_MB_2R medulloblastoma cell growth inhibition, synergistic combos for chromothripsis tumors, cisplatin combos (AID 1671457); conditions: LFS_MB_2R medulloblastoma cells, stronger effect = higher value;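 further: cells exposed to compound for four days before readout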
# [3] = MDA-MB-436 breast carcinoma cell growth inhibition, synergistic combos for chromothripsis tumors, BGB or cisplatin combos (AID 1671458; call rule not given here;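 further: cells exposed for 96 hours; 0% = vehicle DMSO and 100% = killing by high DMSO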); conditions: MDA-MB-436 breast carcinoma growth inhibition, drug combinations, stronger effect = higher value
# [4] = UWB1.289_BRCA1 ovarian cancer growth, cell-based, BGB or cisplatin combinations (AID 1671459); conditions: UWB1.289 BRCA1 ovarian carcinoma, drug combinations, stronger effect = higher value
# [5] = human astrocyte viability loss, single and combined drugs, cytotoxicity control for chromothriptic childhood tumor combination screen, cell-based, BGB or cisplatin IC20 combos (AID 1671460); conditions: Human astrocytes, drug combinations, stronger effect = higher value;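 further: cells exposed to compounds for 96 hours before viability readout; 0% = vehicle and 100% = killing control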
# [6] = growth inhibition of BT084 medulloblastoma cells, cell-based, ICGC_MB145, cisplatin and BGB IC40 combos (AID 1671461); conditions: drug combinations, stronger effect = higher value;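 further: cells exposed to drugs for 96 hours; 0% = vehicle DMSO and 100% = high DMSO full killing control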
# [7] = growth inhibition of RCMB18 medulloblastoma cells, cell-based, cisplatin and BGB IC40 combos (AID 1671462); conditions: stronger effect = higher value;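 further: cells exposed to compound for four days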
# [8] = growth inhibition of CRL1545 osteosarcoma cells, cell-based, cisplatin and BGB IC20 combos (AID 1671464); conditions: stronger effect = higher value;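 further: cells exposed to compound for 96 hours before readout; 0% = vehicle DMSO and 100% = high DMSO killing control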
# [9] = system: F380Y; test: modulators of BK channel variants, profiling panel, selectivity assay, cell-based, U2OS BacMam, thallium flux, beta subunits (AID 1259406;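 active means thallium flux through the channel raised or lowered by more than 3 SD from vehicle-only wells, actives on both sides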;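 further: initial slope of Thallos dye fluorescence rise after thallium is added; log ratio against the mean of 0.3% DMSO vehicle wells on the same plate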); conditions: at 30 µM
# [10] = system: F380Y/beta2Delta; test: as above; conditions: at 30 µM
# [11] = target: Calcium-activated potassium channel subunit alpha-1 (Homo sapiens) + Leucine-rich repeat-containing protein 26 (Homo sapiens) (UniProt Q12791+Q2I0M4); test: as above; conditions: F380Y/Slo1WT/gamma1, at 30 µM
# [12] = system: R275C; test: as above; conditions: at 30 µM
# [13] = system: R275C/beta1; test: as above; conditions: at 30 µM
# [14] = system: R275C/beta2Delta; test: as above; conditions: at 30 µM
# [15] = measured here: inhibition with BGB combination, at 0.05 µM
# [16] = measured here: inhibition with cisplatin combination, at 0.05 µM
# [17] = measured here: combination with cisplatin, at 0.5 µM
# [18] = measured here: combination with cisplatin, at 5 µM
# [19] = measured here: BGB combination, at 0.5 µM
# [20] = measured here: BGB combination, at 5 µM
# [21] = measured here: cisplatin combination, at 0.5 µM
# [22] = measured here: cisplatin combination, at 5 µM
# [23] = BGB combination, concentration series, at 5 µM
# [24] = cisplatin combination, concentration series, at 5 µM
# [25] = measured here: combo with BGB IC20, at 0.5 µM
# [26] = measured here: combo with cisplatin IC20, at 0.5 µM
# [27] = cisplatin combination, at 0.5 µM
# [28] = measured here: BGB IC40 combination 0.05 uM, at 0.05 µM
# [29] = measured here: BGB IC40 combination, at 0.05 µM
# [30] = measured here: with BGB IC20 combination, at 0.5 µM
# [31] = measured here: with cisplatin IC20 combination, at 0.5 µM
# Calcium-activated potassium channel subunit alpha-1 (Homo sapiens) + Leucine-rich repeat-containing protein 26 (Homo sapiens), sequence (Q2I0M4 whole entry, looked up, one chain of several): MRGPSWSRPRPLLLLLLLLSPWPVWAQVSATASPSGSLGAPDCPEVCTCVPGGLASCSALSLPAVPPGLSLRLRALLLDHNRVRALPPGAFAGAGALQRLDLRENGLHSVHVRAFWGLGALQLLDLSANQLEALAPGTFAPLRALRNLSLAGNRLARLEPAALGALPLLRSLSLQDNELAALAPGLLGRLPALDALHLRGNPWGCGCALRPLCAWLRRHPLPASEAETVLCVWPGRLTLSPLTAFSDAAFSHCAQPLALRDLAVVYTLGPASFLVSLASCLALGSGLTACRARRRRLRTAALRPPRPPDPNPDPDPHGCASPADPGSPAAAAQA
smiles,measurement,setting,value
CN(C)c1ccc(C(=C2C=CC(=[N+](C)C)C=C2)c2ccc(N(C)C)cc2)cc1,inhibition,[1]; at 0.5 µM,68.6% (inactive)
same,inhibition,[1]; [15],-11.5%
same,inhibition,[1]; [16],0.874%
same,inhibition,[2]; at 0.5 µM,55.4% (inactive)
same,inhibition,[2]; [17],59.1%
same,inhibition,[2]; [18],89.4%
same,inhibition,[3]; at 0.5 µM,80.4% (active)
same,inhibition,[3]; [19],73.7%
same,inhibition,[3]; [20],97.1%
same,inhibition,[3]; [21],80.1%
same,inhibition,[3]; [22],98.7%
same,inhibition,[4]; [23],105%
same,inhibition,[4]; at 0.5 µM,71.7% (inactive)
same,inhibition,[4]; [24],110%
same,inhibition,[5]; at 0.5 µM,67.2% (inactive)
same,inhibition,[5]; [25],65.8%
same,inhibition,[5]; [26],54.6%
same,inhibition,[6]; at 0.5 µM,70.2% (inactive)
same,inhibition,[6]; [27],82.8%
same,inhibition,"[6]; cisplatin combination, at 5 µM",101%
same,inhibition,[6]; [28],-10.9%
same,inhibition,"[6]; single agent, at 5 µM",103%
same,inhibition,[7]; at 0.5 µM,64.4% (inactive)
same,inhibition,"[7]; cisplatin combo, at 5 µM",97.3%
same,inhibition,[7]; [29],11.2%
same,inhibition,[7]; [17],59.9%
same,inhibition,"[7]; single agent, at 5 µM",94.1%
same,inhibition,[8]; at 0.5 µM,99.5% (active)
same,inhibition,[8]; [30],99.4%
same,inhibition,[8]; [31],99.5%
same,inhibition,"[8]; single agent, at 0.05 µM",17.4%
same,inhibition,"[8]; single agent, at 5 µM",99.6%
C#C[C@]1(O)CC[C@H]2[C@@H]3CCc4cc(O)ccc4[C@H]3CC[C@@]21C,log fold change Tl+ flux,[9],0.0259 (inactive)
same,log fold change Tl+ flux,[10],-0.0272 (inactive)
same,log fold change Tl+ flux,[11],0.0947 (active)
same,log fold change Tl+ flux,[12],-0.0326 (inactive)
same,log fold change Tl+ flux,[13],0.0956 (inactive)
same,log fold change Tl+ flux,[14],0.155 (active)
NC(=O)NO,inhibition,[1]; at 0.5 µM,5.4% (inactive)
same,inhibition,[1]; [15],5.3%
same,inhibition,[1]; [16],-10.2%
same,inhibition,[2]; at 0.5 µM,11.7% (inactive)
same,inhibition,[2]; [17],8.29%
same,inhibition,[2]; [18],17%
same,inhibition,[3]; at 0.5 µM,-8.14% (inactive)
same,inhibition,[3]; [19],-5.6%
same,inhibition,[3]; [20],-2.86%
same,inhibition,[3]; [21],-19.6%
same,inhibition,[3]; [22],19.7%
same,inhibition,[4]; [23],13.1%
same,inhibition,[4]; at 0.5 µM,4.57% (inactive)
same,inhibition,[4]; [24],15.7%
same,inhibition,[5]; at 0.5 µM,-3.17% (inactive)
same,inhibition,[5]; [25],-6.58%
same,inhibition,[5]; [26],5.32%
same,inhibition,[6]; at 0.5 µM,3.97% (inactive)
same,inhibition,[6]; [27],0.756%
same,inhibition,"[6]; cisplatin combination, at 5 µM",-27.3%
same,inhibition,[6]; [28],10.1%
same,inhibition,"[6]; single agent, at 5 µM",1.06%
same,inhibition,[7]; at 0.5 µM,12.5% (inactive)
same,inhibition,"[7]; cisplatin combo, at 5 µM",15.7%
same,inhibition,[7]; [29],-13.6%
same,inhibition,[7]; [17],28.2%
same,inhibition,"[7]; single agent, at 5 µM",-32.4%
same,inhibition,[8]; at 0.5 µM,-15.5% (inactive)
same,inhibition,[8]; [30],6.18%
same,inhibition,[8]; [31],-26.4%
same,inhibition,"[8]; single agent, at 0.05 µM",-10.2%
same,inhibition,"[8]; single agent, at 5 µM",-5.37%
CCn1cc(C(=O)O)c(=O)c2cc3c(cc21)OCO3,inhibition,[1]; at 0.5 µM,2.29% (inactive)
same,inhibition,[1]; [15],-2.14%
same,inhibition,[1]; [16],-6.63%
same,inhibition,[2]; at 0.5 µM,-21.9% (inactive)
same,inhibition,[2]; [17],-20.2%
same,inhibition,[2]; [18],-21.2%
same,inhibition,[3]; at 0.5 µM,-14.4% (inactive)
same,inhibition,[3]; [19],-16.2%
same,inhibition,[3]; [20],-18.6%
same,inhibition,[3]; [21],-20.7%
same,inhibition,[3]; [22],-20.6%
same,inhibition,[4]; [23],-2.14%
same,inhibition,[4]; at 0.5 µM,1.91% (inactive)
same,inhibition,[4]; [24],15.4%
same,inhibition,[5]; at 0.5 µM,-0.34% (inactive)
same,inhibition,[5]; [25],2.16%
same,inhibition,[5]; [26],-8.86%
same,inhibition,[6]; at 0.5 µM,-9.83% (inactive)
same,inhibition,[6]; [27],15.9%
same,inhibition,"[6]; cisplatin combination, at 5 µM",-11.8%
same,inhibition,[6]; [28],27.5%
same,inhibition,"[6]; single agent, at 5 µM",-16.8%
same,inhibition,[7]; at 0.5 µM,-3.66% (inactive)
same,inhibition,"[7]; cisplatin combo, at 5 µM",2.43%
same,inhibition,[7]; [29],-11.1%
same,inhibition,[7]; [17],16.7%
same,inhibition,"[7]; single agent, at 5 µM",-9.78%
same,inhibition,[8]; at 0.5 µM,-6.67% (inactive)
same,inhibition,[8]; [30],-7.74%
same,inhibition,[8]; [31],-6.13%
same,inhibition,"[8]; single agent, at 0.05 µM",12.4%
same,inhibition,"[8]; single agent, at 5 µM",12.2%
